Assay outcomes: PubChem, National Center for Advancing Translational Sciences (NCATS)
TrxR1 substrate = rat thioredoxin reductase 1 substrate activity | 0.01% of 390,000 active | purified TrxR1 substrate turnover, NADPH consumption readout | AID 588456 | Potency, µM (highest dose often 114 µM), for inactives: at the top dose activity change, negative = substrate turnover; note: nearly all actives have a fitted effect of over 50% in size
Target sequence (O89049 whole entry, looked up): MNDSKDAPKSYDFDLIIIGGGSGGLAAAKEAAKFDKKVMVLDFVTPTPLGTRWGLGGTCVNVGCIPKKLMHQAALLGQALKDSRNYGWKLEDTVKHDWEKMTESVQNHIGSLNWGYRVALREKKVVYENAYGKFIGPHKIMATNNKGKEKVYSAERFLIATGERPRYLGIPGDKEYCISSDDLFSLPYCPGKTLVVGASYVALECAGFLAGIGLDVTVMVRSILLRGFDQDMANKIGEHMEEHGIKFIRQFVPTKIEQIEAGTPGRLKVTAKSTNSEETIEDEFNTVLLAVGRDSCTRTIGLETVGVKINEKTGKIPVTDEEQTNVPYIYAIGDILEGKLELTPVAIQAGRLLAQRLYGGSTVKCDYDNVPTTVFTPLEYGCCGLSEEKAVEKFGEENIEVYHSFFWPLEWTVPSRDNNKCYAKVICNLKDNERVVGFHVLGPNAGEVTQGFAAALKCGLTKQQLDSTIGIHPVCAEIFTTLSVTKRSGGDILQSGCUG
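Rat TrxR1, dispensed at 90 nM, was prereduced with 400 uM NADPH (final) for 5 min at ~22 deg C, then incubated with compound 15 min before 400 uM selenite. A first-read NADPH fluorescence drop versus no-compound background flagged substrates.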
GLS inh = glutaminase GLS (human) inhibition; Potency, µM (top dose mostly 45.5 µM), inactives show top-dose activity change, negative = inhibition, hits mostly inhibitors; GLS enzymatic activity, qHTS titration; AID 624170; 0.21% of 410,000 active
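hKGA; 45 mM KH2PO4 pH 8.2 + 0.02% Tween-20; cpd via pin tool; 1 mM Gln soln; GluOx/HRP/Amplex Red; RT 30 min; fluor. t0 & final.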
IDH1 R132H inh = blocks human mutant IDH1 R132H enzyme; 0.093% of 390,000 active; Potency, µM (top dose mostly 76.6 µM), without a hit: at the highest dose activity change, negative = inhibition, usual class: inhibitors; O75874; IDH1-R132H enzyme, NADPH consumption, diaphorase/resazurin fluorescence; AID 602179; note: nearly all actives have a fitted effect of over 65% in size
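IDH1-R132H (0.5 ug/mL dispensed) in pH 7.5 Tris buffer was preincubated 30 min with compound, then given a substrate mix of 0.016 mM NADPH and 2 mM alpha-KG for 80 min at room temperature; remaining NADPH was read by diaphorase/resazurin fluorescence.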
rTrxR1 inhibitor = rat TrxR1 inhibition. recombinant rTrxR1, NADPH fluorescence consumption, selenite substrate. AID 588453. O89049. Potency, µM (top dose mostly 114 µM), without a hit: at the highest dose activity change, negative = inhibition, hits mostly inhibitors. 1% of 390,000 active; note: nearly all actives have a fitted effect of over 65% in size
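Rat TrxR1 (90 nM in the dispensed reagent) was pre-reduced with 400 uM NADPH for 5 min at room temperature, then incubated with compound for 15 min. After 400 uM selenite was added, NADPH fluorescence (Ex 340/Em 450 nm) was followed for 8 min.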
Active calls of the source: *; ? = inconclusive; / = no result given; [ ] = remark or other dose. Most compounds without a hit are left out; they make up all but 1.2% or so of the library. Calls come from the whole dose curve; as a rule, active = well fitted curve in the direction sought with a large enough effect; inconclusive = small, poorly fitted or top-dose-only effect, or another doubt; inactive = no such curve, though single readings can be large; an effect the other way counts as inactive or inconclusive. % is set by controls: 0 for no effect and ±100 for the full control effect; potency is the fitted concentration of half-maximal effect.

SMILES	TrxR1 substrate	GLS inh	IDH1 R132H inh	rTrxR1 inhibitor
CNc1ncnc2c1ncn2[C@H]1CN(Cc2cccnc2)C[C@@H](CO)O1	/	4%	/	/
Oc1ccc(/C=N/NC(=S)Nc2cccnc2)c(O)c1O	-19%	4.5µM*	14%	?
O=C(COC(=O)c1cccc(S(=O)(=O)N2CCOCC2)c1)NC1CCCCC1	/	-3%	-1%	/
CCOC(=O)c1cccc(NC(=O)CC2C(=O)N(c3ccc(C)cc3)C(=O)N2Cc2cccc(OC)c2)c1 (stereo not drawn)	-23%	-11%	32%	-20%
CCN(CC)C(=O)Cc1c(OC)ccc2cc(Br)ccc12	-5%	-5%	7%	-6%
O=C(C[N+]12CN3CN(CN(C3)C1)C2)c1ccc(O)c(O)c1	-5%	/	/	-31%
O=C1C=CC(=O)N1c1ccc(O)cc1	2%	20%	0%	1.3µM*
O=C1OC(c2ccccc2)=NC12CC2c1ccc(Cl)cc1 (stereo not drawn)	-2%	?	3%	7.9µM*
NC(=O)CSc1nnnn1-c1cccc(O)c1	-8%[57.1 µM]	-10%	-23%	-6%[57.1 µM]
Cc1ccsc1C=Nc1ccc(O)cc1	?	28%	14%	56µM*
N#CCNC(=O)c1nn2c(C(F)(F)F)cc(-c3ccccc3)nc2c1Br	10%[57.1 µM]	-2%	3%	11%[57.1 µM]
O=C1C=CC(=O)c2c(O)c(CO)c(CO)c(O)c21	-2%	3.5µM*	9%	?
O=[N+]([O-])c1ccc(/C=C/c2ccnc3ccccc23)cc1	-13%	/	/	?
O=C(O)c1ccc2c(c1)C(=O)/C(=C/c1ccccc1)C2=O	0%	7.1µM*	2%	-6%
CC1(C)CC(=O)C(C(c2ccc(Br)cc2)C2C(=O)CC(C)(C)CC2=O)C(=O)C1	10%	15%	0%	7.9µM*
CCOC(=O)Nc1ccc2c(c1)N(C(=O)CCN(CC)CC)c1ccccc1S2=O (stereo not drawn)	5%[57.1 µM]	-16%	-1%	28µM*
CCC(C)NC(=O)CSC1=Nc2ccccc2C2=NC(CC(=O)NCc3ccc(F)cc3)C(=O)N12 (stereo not drawn)	35%	10µM*	0%	-7%
O=c1c(C(c2ccc(F)cc2)c2c(O)nc3n(c2=O)CCCS3)c(O)nc2n1CCCS2	-4%	17%	1%	14µM*
Cc1ccc(N(C(=O)CNC(=O)c2ccco2)C(C(=O)NC2CCCCC2)c2cccnc2)cc1C (stereo not drawn)	0%[57.1 µM]	11%	-15%	8%[57.1 µM]
CSc1nc(N(C)CCO)c2sc3nc(-c4ccco4)c4c(c3c2n1)CCC4	4%	13µM*	-9%	7.1µM*
COc1ccccc1N1CCN(CCCC(=O)c2ccc(F)cc2)CC1	-2%	10%	-3%	1%
COc1ccccc1N1C(=O)CC(Nc2ccc(N3CCOCC3)cc2)C1=O (stereo not drawn)	6%[57.1 µM]	27%	9%	7.9µM*
CNc1ccc(Br)cc(C(=O)/C=C/c2ccc(Cl)cc2Cl)c1=O	-2%[57.1 µM]	-8%	1%	-68%
CCOc1ccccc1OCC(=O)NCc1ccco1	7%	32%	4%	28µM*
Nc1ncnc2c1CN(Cc1ccccc1)CC2	-4%[2.29 µM]	-6%	5%	16%[57.1 µM]
SMILES	TrxR1 substrate	GLS inh	IDH1 R132H inh	rTrxR1 inhibitor
CC(C)(C)n1ncc2c(=O)n(Cc3ccc(SC(F)(F)F)cc3)cnc21	-14%	/	/	7%
COc1ccc(Cn2ccc3nc(C)c(C(=O)Nc4ccc(OC)cc4OC)cc3c2=O)cc1	0%[57.1 µM]	1%	8%	5%[57.1 µM]
Cc1cccc(CS(=O)(=O)Cc2ccc(C(=O)NCc3ccc(Cl)cc3)o2)c1	-1%[57.1 µM]	-24%	-13%	6%[57.1 µM]
COc1ccc(C(=O)/C=C/C(=O)N(CC(=O)NC2CCCCC2)Cc2ccc(F)cc2)c(O)c1	7%	-6%	5%	4µM*
C=CCn1c(O)c(N=NC(=O)CNC(=O)/C=C/c2ccc(OC)cc2)c2ccccc21	-9%	4%	8%	8%
CCCCOc1ccc(C(=O)CCN2CCOCC2)cc1	3%[57.1 µM]	7%	-19%	3.5µM*
CCOC(=O)C1Nc2ccc(C)cc2C2C=CCC12 (stereo not drawn)	9%[57.1 µM]	-16%	-14%	5.6µM*
Cc1ccc(C(=O)COC(=O)COc2ccccc2[N+](=O)[O-])s1	-6%	2%	-3%	?
Cc1cccc(CS(=O)(=O)c2ncc(Cl)c(C(=O)NCc3ccc4c(c3)OCO4)n2)c1	20%	-2%	-3%	5%
Cc1ccc(Cl)cc1N1CCN(C(=O)c2cc3c(-c4ccccc4F)nn(C)c3s2)CC1	-1%	-3%	13%	17%
O=C(/N=C1\NC(=O)C(F)(C(F)(F)F)S1)NC1CCCCC1 (stereo not drawn)	-7%	-7%	3%	25µM*
CCCCC(=O)Nc1ccc(C2C(=O)c3ccccc3C2=O)cc1	-1%[57.1 µM]	18µM*	2%	-14%[57.1 µM]
S=c1[nH]nc(-c2cc(-c3ccccn3)nc3ccccc23)o1	-8%	53%	-1%	56µM*
Cc1ccc(S(=O)(=O)CCC(=O)c2ccc(F)cc2)cc1	-3%	15%	15%	1.6µM*
Cc1cccc(N(Cc2cc3ccc(C)cc3[nH]c2=O)C(=O)c2ccco2)c1	3%	-3%	-9%	35µM*
NC(=S)NN=C1C=CCCC1	5%	19%	-2%	-17%
CCOc1ccc(C2/C(=C(\O)c3ccc4c(c3)OCCO4)C(=O)C(=O)N2CCCN2CCOCC2)cc1 (stereo not drawn)	-13%	2%	0%	?
Cc1ccc(C(=O)CCS(=O)(=O)c2ccc(F)cc2)cc1	-11%	6%	-6%	1.1µM*
O=C(COC(=O)/C=C/c1ccco1)NC1CCCCC1	-12%	-2%	3%	50µM*
O=C(N[C@@H](Cc1ccccc1)C(=O)CCl)OCc1ccccc1	9%[57.1 µM]	7%	-6%	21µM*
O=C1CCSC2(C(=O)N(Cc3ccccc3)c3ccccc32)N1c1ccccc1 (stereo not drawn)	-10%	-9%	?	-1%
CC(C)c1ccc(NCCC(=O)c2ccc(Br)cc2)cc1	-7%	2%	0%	56µM*
CCOc1ccc2[nH]c(=O)c(C(c3nnnn3Cc3ccco3)N3CCCC(C)C3)cc2c1 (stereo not drawn)	17%[57.1 µM]	-21%	-9%	13µM*
c1coc(-c2nnc(-c3ccco3)nn2)c1	4%[57.1 µM]	7.9µM*	26%	?
CCOC(=O)c1ccc(NC(=O)c2nc(S(=O)(=O)Cc3ccccc3)ncc2Cl)cc1	6%	?	-1%	6.3µM*
COc1ccc(N2CCN(C(=O)c3cc4cc5ccc(Cl)cc5nc4o3)CC2)cc1	-8%	-7%	-6%	2%
